Reference: PubChem BioAssay (EPA / NIEHS)
Records with an inconclusive call do not appear. The source made the active and inactive calls. The calls were made as follows, unless noted: active = hit-call score of the fitted dose curve at least 0.9, where 1 is the maximum; inconclusive = response in the unintended direction; inactive = score below 0.9.

Assays:
[1] = ATG_M_19_CIS: Attagene CIS-FACTORIAL HepG2 Assay for M19 Transcription Factor (Internal Marker) (AID 2282939; active = hit-call score of the fitted dose curve at least 0.9, where 1 is the maximum; inactive = score below 0.9); conditions: HepG2 Attagene CIS-FACTORIAL M19 internal marker reporter; actives raise or lower the signal
Summary of the method: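 Readout: fluorescent reporter-transcript fragments by capillary electrophoresis after RT-PCR. Human HepG2 liver cells carried transfected MRTU constructs reporting endogenous transcription-factor activity; exposure 24 h. Gain or loss of signal fitted relative to DMSO.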

[2] = ATG_GATA_CIS: Attagene CIS-FACTORIAL HepG2 Assay for human GATA Binding Protein (AID 2282944; active = hit-call score of the fitted dose curve at least 0.9, where 1 is the maximum; inactive = score below 0.9); conditions: HepG2 GATA cis-element reporter, Attagene multiplex mRNA; actives raise or lower the signal
Summary of the method: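 Read-out: fluorescent reporter mRNA fragments resolved by capillary electrophoresis after RT-PCR. Human liver HepG2 cells carried transiently transfected cis-regulated reporter constructs; chemicals incubated 24 h; gain or loss of signal fitted relative to DMSO.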

[3] = target: Hepatocyte nuclear factor 6 (Homo sapiens) (UniProt Q9UBC0); test: ATG_HNF6_CIS: Attagene CIS-FACTORIAL HepG2 Assay for human Hepatocyte Nuclear Factor 6 (HNF6) (AID 2282952; active = hit-call score of the fitted dose curve at least 0.9, where 1 is the maximum; inactive = score below 0.9); conditions: HepG2 Attagene cis-factorial HNF6 reporter transcription; actives raise or lower the signal
Hepatocyte nuclear factor 6 (Homo sapiens), sequence (Q9UBC0 whole entry, looked up): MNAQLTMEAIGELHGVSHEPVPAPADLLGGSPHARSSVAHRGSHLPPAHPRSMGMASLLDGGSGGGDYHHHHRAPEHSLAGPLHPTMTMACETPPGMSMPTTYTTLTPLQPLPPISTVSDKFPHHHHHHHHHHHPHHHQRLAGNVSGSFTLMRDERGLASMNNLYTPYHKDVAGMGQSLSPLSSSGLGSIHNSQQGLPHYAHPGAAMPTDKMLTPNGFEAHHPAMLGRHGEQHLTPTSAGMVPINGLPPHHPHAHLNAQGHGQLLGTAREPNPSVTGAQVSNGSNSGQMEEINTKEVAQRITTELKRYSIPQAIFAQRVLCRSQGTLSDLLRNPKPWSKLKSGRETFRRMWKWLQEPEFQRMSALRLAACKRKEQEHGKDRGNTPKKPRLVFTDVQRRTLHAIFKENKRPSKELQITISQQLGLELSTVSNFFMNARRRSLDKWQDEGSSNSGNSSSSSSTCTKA
Summary of the method: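 Endogenous transcription factor activity in human HepG2 liver cells was captured through cis-regulated reporter constructs. After 24 h treatment, reporter mRNA was measured by RT-PCR with capillary electrophoresis, and activity was fitted in both directions relative to DMSO.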

[4] = ATG_TA_CIS: Attagene CIS-FACTORIAL HepG2 Assay for human TA Basal Promoter (AID 2282964; active = hit-call score of the fitted dose curve at least 0.9, where 1 is the maximum; inactive = score below 0.9); conditions: HepG2 Attagene CIS-factorial TA basal promoter reporter; actives raise or lower the signal
Summary of the method: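 Transfected HepG2, 24 h compound exposure; RNA → RT-PCR → FAM primer extension → HpaI cut → CE fluorescence. Gain/loss-of-signal fitted against DMSO negative control. Background-control readout.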

[5] = target: Hepatocyte nuclear factor 4-alpha (Homo sapiens) (UniProt P41235); test: ATG_HNF4a_TRANS: Attagene TRANS-FACTORIAL HepG2 Assay for human Hepatocyte Nuclear Factor 4 alpha (HNF4a) (AID 2282982); conditions: HepG2 HNF4a transactivation reporter, mRNA readout
Hepatocyte nuclear factor 4-alpha (Homo sapiens), sequence (P41235 whole entry, looked up, the tested form may be a part): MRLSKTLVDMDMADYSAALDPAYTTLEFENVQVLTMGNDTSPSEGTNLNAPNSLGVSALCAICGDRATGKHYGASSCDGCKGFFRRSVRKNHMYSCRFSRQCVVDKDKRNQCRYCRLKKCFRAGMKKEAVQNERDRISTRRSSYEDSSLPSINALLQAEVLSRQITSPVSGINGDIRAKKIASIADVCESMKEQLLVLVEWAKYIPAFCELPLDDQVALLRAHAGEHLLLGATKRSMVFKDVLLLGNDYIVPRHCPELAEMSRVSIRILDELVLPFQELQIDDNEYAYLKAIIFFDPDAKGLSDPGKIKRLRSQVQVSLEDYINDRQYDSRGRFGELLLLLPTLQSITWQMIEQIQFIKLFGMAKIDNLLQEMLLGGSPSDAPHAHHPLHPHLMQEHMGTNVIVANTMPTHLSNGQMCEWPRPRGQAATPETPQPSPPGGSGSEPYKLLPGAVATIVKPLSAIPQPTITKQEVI
Summary of the method: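 Activity of an exogenous HNF4a–Gal4 fusion scored as induced GAL4-UAS reporter transcripts after 24 h chemical exposure of transfected human HepG2 cells. Read-out via RT-PCR with 6-FAM labelling and capillary electrophoresis; rise over DMSO baseline.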

[6] = ATG_M_06_TRANS: Attagene TRANS-FACTORIAL HepG2 Assay for M06 Transcription Factor (Internal Marker) (AID 2282983); conditions: HepG2 Attagene TRANS M06 internal marker reporter
Summary of the method: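 Human liver HepG2 cells bearing transiently transfected chimeric NR-GAL4 reporter units were treated with chemicals for 24 h. Total RNA was reverse-transcribed, reporter sequences amplified and labelled, then quantified by capillary electrophoresis. Activity was fitted upward relative to DMSO.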

[7] = ATG_M_32_TRANS: Attagene TRANS-FACTORIAL HepG2 Assay for M32 Transcription Factor (Internal Marker) (AID 2282984); conditions: HepG2 Attagene TRANS M32 internal marker reporter;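 also: transcript level of a background control reporter unit measured by RT-PCR and capillary electrophoresis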
Summary of the method: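 Internal background reporter in transfected HepG2: after 24 h chemical exposure, RNA reverse-transcribed, reporter cDNA amplified, fluorescently labelled and HpaI-cut, then sized by capillary electrophoresis. Gain of signal fitted against DMSO control.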

[8] = target: Retinoic acid receptor RXR-alpha (Homo sapiens) (UniProt P19793); test: ATG_RXRa_TRANS: Attagene TRANS-FACTORIAL HepG2 Assay for human Retinoid X Receptor alpha (RXRa) (AID 2283012)
Retinoic acid receptor RXR-alpha (Homo sapiens), sequence (P19793 whole entry, looked up, the tested form may be a part): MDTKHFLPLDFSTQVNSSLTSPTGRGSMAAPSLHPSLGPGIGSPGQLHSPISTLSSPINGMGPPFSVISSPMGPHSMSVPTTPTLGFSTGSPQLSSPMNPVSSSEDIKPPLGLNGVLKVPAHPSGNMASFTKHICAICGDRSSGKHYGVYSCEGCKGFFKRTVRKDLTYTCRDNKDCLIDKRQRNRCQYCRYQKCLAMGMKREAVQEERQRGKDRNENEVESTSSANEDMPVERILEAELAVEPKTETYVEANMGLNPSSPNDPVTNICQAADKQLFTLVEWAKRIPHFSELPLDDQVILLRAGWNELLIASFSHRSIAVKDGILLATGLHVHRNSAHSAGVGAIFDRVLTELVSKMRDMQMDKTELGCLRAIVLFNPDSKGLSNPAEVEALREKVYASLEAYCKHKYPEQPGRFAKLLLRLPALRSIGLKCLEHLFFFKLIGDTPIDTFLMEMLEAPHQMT
Summary of the method: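 TRANS format reporting activity of exogenous RXRa-Gal4 chimera in transiently transfected HepG2, 24 h exposure. Reporter transcripts quantified by RT-PCR with capillary electrophoresis, with gain of signal scored relative to DMSO.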

[9] = target: human Retinoid X Receptor beta (RXRb), RXRB (gene 6257) (UniProt P28702); test: ATG_RXRb_TRANS: Attagene TRANS-FACTORIAL HepG2 Assay for human Retinoid X Receptor beta (RXRb) (AID 2283013)
human Retinoid X Receptor beta (RXRb), RXRB (gene 6257), sequence (P28702 whole entry, looked up, the tested form may be a part): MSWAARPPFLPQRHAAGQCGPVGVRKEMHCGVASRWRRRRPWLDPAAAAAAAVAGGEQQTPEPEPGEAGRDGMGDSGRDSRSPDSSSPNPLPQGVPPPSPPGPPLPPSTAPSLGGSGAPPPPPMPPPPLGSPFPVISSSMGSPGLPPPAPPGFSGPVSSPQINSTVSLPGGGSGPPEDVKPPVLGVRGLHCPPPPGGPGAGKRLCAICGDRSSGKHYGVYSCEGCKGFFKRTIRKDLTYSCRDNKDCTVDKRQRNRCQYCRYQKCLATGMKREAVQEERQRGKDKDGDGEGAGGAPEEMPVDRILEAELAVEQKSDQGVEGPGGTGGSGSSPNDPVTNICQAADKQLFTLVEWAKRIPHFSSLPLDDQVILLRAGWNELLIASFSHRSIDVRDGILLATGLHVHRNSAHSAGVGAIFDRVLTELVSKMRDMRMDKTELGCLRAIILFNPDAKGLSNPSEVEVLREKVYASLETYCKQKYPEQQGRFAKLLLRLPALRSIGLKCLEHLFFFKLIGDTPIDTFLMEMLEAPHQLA
Summary of the method: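 Readout is reporter transcript induction after 24 h dosing. It is measured by RT-PCR of total RNA followed by fluorescent capillary electrophoresis. HepG2 liver cells carry transfected multiple reporter units driven by an exogenous RXRb-Gal4 fusion; activity is relative to DMSO.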

[10] = target: Paired box protein Pax-6 (Homo sapiens) (UniProt P26367); test: ATG_Pax6_CIS: Attagene CIS-FACTORIAL HepG2 Assay for human Paired Box 6 (PAX6) (AID 2282956; active = hit-call score of the fitted dose curve at least 0.9, where 1 is the maximum; inactive = score below 0.9); conditions: HepG2 CIS-FACTORIAL PAX6 reporter transcription, RNA readout; actives raise or lower the signal
Paired box protein Pax-6 (Homo sapiens), sequence (P26367 whole entry, looked up): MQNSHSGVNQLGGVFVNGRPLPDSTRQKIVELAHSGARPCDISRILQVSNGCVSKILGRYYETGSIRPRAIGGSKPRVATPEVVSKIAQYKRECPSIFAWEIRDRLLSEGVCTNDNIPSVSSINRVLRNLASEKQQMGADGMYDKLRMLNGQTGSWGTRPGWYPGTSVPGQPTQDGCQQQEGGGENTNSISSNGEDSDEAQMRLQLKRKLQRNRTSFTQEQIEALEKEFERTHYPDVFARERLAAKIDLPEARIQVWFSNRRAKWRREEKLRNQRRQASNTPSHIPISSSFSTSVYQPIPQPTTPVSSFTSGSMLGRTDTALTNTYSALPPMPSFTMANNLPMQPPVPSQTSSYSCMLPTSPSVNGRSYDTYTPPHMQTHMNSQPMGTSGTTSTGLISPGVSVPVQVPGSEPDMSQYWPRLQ
Summary of the method: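 DMSO-referenced bidirectional fits of reporter mRNA fluorescence; HepG2 with transient cis-promoter MRTUs, 24 h post-dose, RT-PCR plus capillary electrophoresis detection.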

[11] = ATG_NF_kB_CIS: Attagene CIS-FACTORIAL HepG2 Assay for human Nuclear Factor Kappa B (NF-kB) (AID 2282991; active = hit-call score of the fitted dose curve at least 0.9, where 1 is the maximum; inactive = score below 0.9); conditions: HepG2 Attagene cis-factorial NF-kB reporter mRNA; actives raise or lower the signal
Summary of the method: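 After 24 h compound incubation, transfected HepG2 cells yield total RNA; reporter cDNA is PCR-amplified, end-labelled with 6-FAM, HpaI-digested and analysed on a genetic analyser. Endogenous factor activity, DMSO-referenced bidirectional fit.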

[12] = target: Cellular tumor antigen p53 (Homo sapiens) (UniProt P04637); test: TOX21_p53_BLA_p2_ratio: Tox21 HCT-116 p53 Agonism Beta-lactamase Assay, Ratio, Phase 2 (AID 2283592)
Cellular tumor antigen p53 (Homo sapiens), sequence (P04637 whole entry, looked up): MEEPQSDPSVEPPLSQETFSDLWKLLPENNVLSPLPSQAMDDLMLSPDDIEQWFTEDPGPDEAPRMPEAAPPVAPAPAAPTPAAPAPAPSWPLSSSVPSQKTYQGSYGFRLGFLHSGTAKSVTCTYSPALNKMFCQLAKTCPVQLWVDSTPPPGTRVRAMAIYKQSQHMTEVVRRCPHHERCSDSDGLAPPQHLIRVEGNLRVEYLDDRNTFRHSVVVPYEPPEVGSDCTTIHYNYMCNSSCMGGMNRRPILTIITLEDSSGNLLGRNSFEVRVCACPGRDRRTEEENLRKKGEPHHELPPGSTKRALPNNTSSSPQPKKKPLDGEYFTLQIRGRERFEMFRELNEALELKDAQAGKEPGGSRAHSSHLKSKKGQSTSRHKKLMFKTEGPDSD
Summary of the method: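 Cleaved-to-uncleaved substrate ratio (460 vs 530 nm) measured in HCT116 cells with an inducible beta-lactamase reporter linked to p53 activity. Compounds incubated 16 h at 37C before 2 h room-temperature CCF4-AM loading.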

[13] = target: Cellular tumor antigen p53 (Homo sapiens) (UniProt P04637); test: TOX21_p53_BLA_p5_ratio: Tox21 HCT-116 p53 Agonism Beta-lactamase Assay, Ratio, Phase 5 (AID 2283599)
Summary of the method: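 Beta-lactamase reporter ratio (blue 460 nm over green 530 nm, 405 nm excitation) after 2 h CCF4-AM loading, in HCT-116 cells exposed 16 h at 37 C to compounds pinned at 217-fold dilution. Increases relative to DMSO baseline scored.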

[14] = ATG_PBREM_CIS: Attagene CIS-FACTORIAL HepG2 Assay for human Phenobarbital-responsive Enhancer Module (PBREM) (AID 2282955; active = hit-call score of the fitted dose curve at least 0.9, where 1 is the maximum; inactive = score below 0.9); conditions: HepG2 PBREM cis-reporter, Attagene multiplexed transcription; actives raise or lower the signal
Summary of the method: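 Readout: reporter mRNA, fluorescent RT-PCR fragments separated by capillary electrophoresis. System: HepG2 transiently transfected with cis-regulated reporter units. Exposure: 24 h. Analysis: bidirectional, DMSO baseline.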

[15] = ATG_NFI_CIS: Attagene CIS-FACTORIAL HepG2 Assay for human Nuclear Factor I (NFI) (AID 2282989; active = hit-call score of the fitted dose curve at least 0.9, where 1 is the maximum; inactive = score below 0.9); conditions: HepG2 cis-regulatory reporter, NFI response element transcription; actives raise or lower the signal
Summary of the method: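 Read-out: reporter mRNA via RT-PCR plus capillary electrophoresis with fluorescence detection. Transiently transfected HepG2 (endogenous TF activity on cis promoters), 24 h compound exposure; gain or loss of signal fitted against DMSO.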

[16] = target: human Vitamin D Receptor (VDR), VDR (gene 7421) (UniProt P11473); test: ATG_VDR_TRANS: Attagene TRANS-FACTORIAL HepG2 Assay for human Vitamin D Receptor (VDR) (AID 2283022)
human Vitamin D Receptor (VDR), VDR (gene 7421), sequence (P11473 whole entry, looked up, the tested form may be a part): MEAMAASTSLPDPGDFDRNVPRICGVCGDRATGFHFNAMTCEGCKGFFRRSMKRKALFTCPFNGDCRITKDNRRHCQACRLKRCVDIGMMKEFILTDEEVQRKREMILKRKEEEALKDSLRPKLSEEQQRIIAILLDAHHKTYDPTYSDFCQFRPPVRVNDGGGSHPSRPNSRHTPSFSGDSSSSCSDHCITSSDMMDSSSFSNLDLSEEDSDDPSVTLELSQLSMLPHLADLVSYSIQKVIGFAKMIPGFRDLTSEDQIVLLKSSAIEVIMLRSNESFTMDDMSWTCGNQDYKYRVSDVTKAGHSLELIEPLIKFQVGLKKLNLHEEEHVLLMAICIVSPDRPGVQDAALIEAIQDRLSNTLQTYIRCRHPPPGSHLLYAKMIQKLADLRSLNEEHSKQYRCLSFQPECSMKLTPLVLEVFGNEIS
Summary of the method: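 Fluorescence of labelled reporter cDNA fragments, resolved by capillary electrophoresis, gives mRNA induction after 24 h treatment of HepG2 cells carrying transfected Gal4-fusion reporter units. Activity is fitted in the positive direction with DMSO as baseline.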

[17] = TOX21_p53_BLA_p2_viability: Viability Assessment in the Tox21 HCT-116 p53 Agonism Beta-lactamase Assay, Phase 2 (AID 2283591);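 also: compound exposure lasted 16 h at 37 °C; actives lower the ATP signal meaning cytotoxicity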
Summary of the method: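 Cytotoxicity readout: CellTiter-Glo ATP luminescence, 30 min at room temperature, after the beta-lactamase read. Cells were HCT116 exposed 16 h at 37C to compounds pin-transferred at 217-fold dilution from DMSO stocks.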

[18] = target: Cellular tumor antigen p53 (Homo sapiens) (UniProt P04637); test: TOX21_p53_BLA_p3_ratio: Tox21 HCT-116 p53 Agonism Beta-lactamase Assay, Ratio, Phase 3 (AID 2283596)
Summary of the method: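 Cells were seeded at 4000/well, rested 5 h at 37C, then dosed with DMSO compound solutions (217-fold dilution) for 16 h. CCF4-AM substrate was loaded for 2 h at room temperature, and the 460/530 nm emission ratio was fitted for gain of signal versus DMSO.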

[19] = target: Cellular tumor antigen p53 (Homo sapiens) (UniProt P04637); test: TOX21_p53_BLA_p4_ratio: Tox21 HCT-116 p53 Agonism Beta-lactamase Assay, Ratio, Phase 4 (AID 2283601)
Summary of the method: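 Signal is the blue/green (460nm/530nm) ratio of cleaved versus uncleaved CCF4-AM substrate, read after 2 h substrate loading. Cells were HCT116 carrying the p53-responsive beta-lactamase reporter, dosed 16 h at 37C, 5% CO2; CellTiter-Glo measured in parallel.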

[20] = ATG_GRE_CIS: Attagene CIS-FACTORIAL HepG2 Assay for human Glucocorticoid Response Elements (GRE) (AID 2282947; active = hit-call score of the fitted dose curve at least 0.9, where 1 is the maximum; inactive = score below 0.9); conditions: HepG2 GRE cis-reporter, Attagene multiplex mRNA; actives raise or lower the signal
Summary of the method: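 Reporter transcripts read by RT-PCR with capillary electrophoresis fluorescence after a 24 h chemical exposure of HepG2 cells transiently transfected with multiple cis-element reporter units. Gain or loss fitted against DMSO.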

Measured: outcome

C1=CCC=C1
inactive: [1] | [2] | [3] | [4] | [5] | [6] | [7] | [8] | [9]

Clc1ccccn1
inactive: [1] | [2] | [3] | [10] | [4] | [5] | [6] | [7] | [11] | [12] | [13]

CCCCCCC1CCC(=O)O1 (stereo not drawn)
not listed: [2] | [6] | [11] | [19] | [20]
inactive: all other assays above

CN(C)c1ccc(C(c2ccccc2)c2ccc(N(C)C)cc2)cc1
not listed: [4] | [6] | [15] | [16] | [20]
inactive: all other assays above

CC/C=C\CC1=C(C)CCC1=O
not listed: [4] | [6] | [17] | [20]
inactive: all other assays above

OCCN(CCO)c1cccc(Cl)c1
not listed: [3] | [7] | [20]
inactive: all other assays above

CC1=C(CC=O)C(C)(C)CCC1
not listed: [1] | [2] | [5] | [9] | [12] | [14] | [20]
inactive: all other assays above

COC(=O)CCSCCC(=O)OC
inactive: [1] | [20] | [3] | [14] | [10] | [4] | [7] | [11]

Cc1cccnc1
inactive: [2] | [3] | [14] | [10] | [4] | [7] | [11] | [8]

CCCOCCC
not listed: [7] | [8] | [16] | [18]
inactive: all other assays above
